# Source: PubChem BioAssay (Tox21)
# Active and inactive are the calls of the source. Calls follow the shape of the full dose curve.
# Test: G protein-coupled receptor (GPCR) small molecule agonists, calcium flux assay: HEK293 wild type cell line counter screen (AID 1920065)
# Details: HEK293 WT calcium flux, fluorescence, agonist mode; series mostly up to 57.6 µM
# Source text: U.S. Tox21 Program National Center for Advancing Translational Sciences [NCATS] Division of Preclinical Innovation [DPI] U.S. Environmental Protection Agency [EPA] National Institutes of Environmental Health Sciences [NIEHS] National Toxicology Program [NTP] U.S. Food and Drug Administration [FDA] Assay overview: The increased intracellular calcium release that occurred upon G protein-coupled receptor (GPCR) activation led to the frequent use of calcium flux assays to detect GPCR activation. For the purpose of studying and screening compounds that may activate GPCR, receptor-overexpressing models were typically generated using Hek293 wild-type (WT) cells. In order to eliminate the compounds that may have induced calcium release for non-specific activation, a counter-assay utilizing calcium flux on Hek293 WT cells was performed. The data were formulated in order to serve as a control for any calcium flux detection utilizing Hek293 cells with either GPCR overexpression or gene modification. The procurement of Hek293 WT cells from ATCC. Fluorescence intensity can be utilized to determine the activation of the compound in a calcium flux assay. As a counter control, this cell line was utilized to screen the Tox21 10K compound library.
# Assay Protocol Summary: Hek293 cells were dispensed at 1500cells/4uL/well in 1536-well black wall/clear bottom plates using a multidrop dispenser. After the assay plates were incubated at a 37 C/5% CO2 incubator for 18 hours, 4 uL of Calcium Dye Solution was added to each well. The plates were incubated at 37 C for 1 hour. For agonist mode, 23 nL of compounds dissolved in DMSO, positive control (ATP) or DMSO only was transferred to the assay plate by a pin tool station. The fluorescence intensity in the plates was measured using FDSS 7000EX kinetic plate reader with a filter set of Ex/Em=480/540 for 3 min at 1 sec intervals. Each test compound was measured at 15 concentrations and in triplicates.
# % is scaled to controls: 0 for no effect and ±100 for the full control effect.
Compound,outcome,activation
CCC(C)(CCC(C)C)C(=O)[O][Sn]([CH3])([CH3])[O]C(=O)C(C)(CC)CCC(C)C (stereo not given),inactive,–
CC(C)OCC1CO1 (stereo not given),inactive,–
Cc1cc(-n2nc3ccc(Cl)cc3n2)c(O)c(C(C)(C)C)c1,inactive,–
CCC(C(=O)OCCN1CCOC(c2ccccc2)C1C)c1ccccc1 (stereo not given),inactive,–
CC(C)OC(=O)c1ccccc1,inactive,–
CCCCCOc1ccc(C2SC(=O)NC2=O)cc1OCC (stereo not given),inactive,–
COc1ccc(NS(=O)(=O)c2ccc(N)cc2)nn1,inactive,–
O=C(O)c1ccc2c(c1)nc(C(=O)NC1CCN(C3CC3)CC1)n2Cc1cc(-c2ccc(Cl)s2)on1,–,0.0965% [at 11.8 µM] (inactive)
O=[N+]([O-])c1ccc(CO)cc1,inactive,–
C[C@@]12C(=O)OC(=O)[C@]1(C)C1CCC2O1,inactive,–
O=C1c2ccccc2C(=O)C1(O)O,inactive,–
CN1CCC(=C2c3ccccc3CCc3sccc32)CC1,inactive,–
CCC1=C(C)CN(C(=O)NCCc2ccc(S(=O)(=O)NC(=O)NC3CCC(C)CC3)cc2)C1=O (stereo not given),inactive,–
COc1cccc(O)c1,inactive,–
CCN(CC)CCc1nc(-c2ccccc2)no1,inactive,–
Cc1ccc(=O)n(-c2ccccc2)c1,inactive,–
C[Si](C)(CCCN)O[Si](C)(C)CCCN,inactive,–
O=Cc1ccc(F)c(Br)c1,inactive,–
COc1ccccc1NC(=O)c1cc2ccccc2cc1O,inactive,–
Cc1ccc2cccnc2c1,inactive,–

Compound,outcome,activation
Fc1ccc([C@@H]2CCNC[C@H]2COc2ccc3c(c2)OCO3)cc1,inactive,–
COC(=O)CCCCC(CCSS/C(CCO)=C(\C)N(C=O)Cc1cnc(C)nc1N)SC(C)=O (stereo not given),inactive,–
C[N+](C)(C)CCOC(=O)CCC(=O)OCC[N+](C)(C)C,inactive,–
C[Si]1(C)N[Si](C)(C)N[Si](C)(C)N1,inactive,–
CCOc1cccc(N)c1,inactive,–
C=COCCCCO,inactive,–
C=C(C)C(=O)OCCOCC,inactive,–
C1=CCCC1,inactive,–
O=C(NCCCN1CCOCC1)c1ccc(Cl)cc1,inactive,–
CCNc1nc(NC(C)(C)C)nc(OC)n1,inactive,–
CCCCCCCCCCCCCCCC[N+](C)(C)CCN(Cc1ccc(OC)cc1)c1ncccn1,inactive,–
NCCCC[C@H](N[C@@H](CCc1ccccc1)C(=O)O)C(=O)N1CCC[C@H]1C(=O)O,inactive,–
Cc1ccc(Cl)c(OCC(O)CNC(C)(C)C)c1 (stereo not given),inactive,–
CCCCCCc1ccc(N)cc1,inactive,–
OC[C@H]1O[C@@H](O[C@@H]2[C@@H](CO)O[C@](O)(CO)[C@H]2O)[C@H](O)[C@@H](O)[C@H]1O,inactive,–
COc1cc2[nH]c(=O)[nH]c(=O)c2cc1OC,inactive,–
CC[C@@]1(O)C(=O)OCc2c1cc1n(c2=O)Cc2c-1nc1ccccc1c2/C=N/OC(C)(C)C,inactive,–
CCCCCCCCCCCC(=O)Cl,inactive,–
CCN1CCCC1CN (stereo not given),inactive,–
CCCN1C[C@H](CSC)C[C@@H]2c3cccc4[nH]cc(c34)C[C@H]21,inactive,–
